Shown are actives, neighbours in structure and some others; about 21% of the full set was active somewhere.
HCMV inh – blocks human cytomegalovirus replication. HFF cells, HCMV-luciferase reporter, 72 h; active compounds read low. activity change, negative = inhibition, % at 57.5 µM. actives 4.5% (n = 410,000); in the data active = activity change below about -60%; inconclusive = no clear call, values can overlap the other calls; inactive = above about -39%; note: % is set by controls: 0 for no effect and ±100 for the full control effect
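Luciferase read-out from HCMV-luciferase-infected HFFs (MOI 1 PFU/cell) 72 h post infection at 37C; compounds added after 16 h cell attachment; activity normalized between buffer-only basal and Salinomycin (10uM) inhibitor controls.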
HCV inh – HCV inhibition; Huh7.5.1 HCVcc-Cre infection, luciferase reporter, 44 h; actives 3.4% (n = 340,000); Potency, µM (titrated, usually from 41.8 µM), inactives show top-dose activity change, negative = inhibition, most hits filed as inhibitors; note: potency is the fitted concentration of half-maximal effect; % is set by controls: 0 for no effect and ±100 for the full control effect
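Seed cells (1,000/well) for 4 h; treat with compound and infect with HCVcc-Cre, moi about 0.5. Incubate 44 h, then detect luciferase activity.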
Pf growth 48h – P. falciparum growth inhibition at 48 hours (one generation). P. falciparum luciferase growth in erythrocytes, 48 h. Potency, µM (series often up to 28.7 µM), for inactives: top-dose activity change, negative = inhibition, hits mostly inhibitors. actives 5.9% (n = 310,000). AID 504832; note: potency is the fitted concentration of half-maximal effect; % is set by controls: 0 for no effect and ±100 for the full control effect
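In quantitative HTS format, infected erythrocytes bearing luciferase-reporter parasites were treated for a single generation at 37 C. Luminescence after adding detection reagent served as the growth measure.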
Cycloheximide cs – counter-screen for Shiga toxin inhibitors: cycloheximide protein synthesis inhibition | actives 12% (n = 300,000) | AID 2314 | cell reporter, cycloheximide protein synthesis inhibition counterscreen | max response, %; in the data active = max response mostly above about 13%, no sharp cut-off; inactive = mostly below about 14%; note: read at 38.3 µM for the half of the compounds with a filed dose; 0% is about no effect
Pf growth 96h – inhibits malaria parasite growth, 96 h; Potency, µM (top dose mostly 28.7 µM), for the others: top-dose activity change, negative = inhibition, usual class: inhibitors; actives 6.9% (n = 320,000); P. falciparum luciferase reporter growth, 96 h; note: potency is the fitted concentration of half-maximal effect; % is set by controls: 0 for no effect and ±100 for the full control effect
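Delayed-death screen, second-generation endpoint: infected erythrocytes, 2% hematocrit, 0.05% parasitemia final; 96 hours at 37 C, 5% CO2; luciferase detection reagent; luminescence decrease equals reduced growth.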
Shiga toxin inh – blocks Shiga toxin action in Vero cells; Vero cells, Shiga toxin protein synthesis inhibition reporter; inhibition, % at 38.7 µM; actives 9.2% (n = 290,000); AID 2315; in the data active = inhibition mostly above about 28%, no sharp cut-off; inactive = mostly below about 43%; note: 0% is about no effect
The depositor's hits bear a star; i = inactive; ? = inconclusive; · = not tested or not shown. Unless noted, calls come from the whole dose curve; as a rule, active = well fitted inhibition curve with a large enough effect; inconclusive = small, poorly fitted or top-dose-only effect, or another doubt; inactive = no such curve, though single readings can be large or run the other way.

SMILES	HCMV inh	HCV inh	Pf growth 48h	Cycloheximide cs	Pf growth 96h	Shiga toxin inh
CCOC(=O)CN1C(=O)/C(=C2\SC(=S)N(NC(=O)c3cccnc3)C2=O)c2ccccc21	3.4	11.0%	-0.8%	0.8	-2.5%	-3.4
Nc1ccc(C(=O)c2cccs2)cc1[N+](=O)[O-]	16.1	-11.2%	52.1%	27.7*	35.1%	70.6*
Nc1c(N(CCCO)C(=O)C2CCCCC2)c(=O)[nH]c(=O)n1Cc1ccccc1	-35.3	-7.8%	·	·	·	·
Cc1ccc(OCc2nnc(SCC(=O)c3cccc([N+](=O)[O-])c3)n2C)cc1	-22.4	8.91µM*	?	5.2	?	-7.1
NS(=O)(=O)c1ccc(NC(=O)Nc2cccc(Cl)c2)cc1	?	-10.7%	7.9%	19.3*	-12.4%	25.2
Cc1ccc(N2CCN(C(=O)N3CCOCC3)CC2)cc1C	-16.4	16.0%	0.0%	-1.9	1.5%	-2.5
O=C1CCC(NC(=O)c2ccccc2)C(=O)N1 (stereo not drawn)	25.5	12.6%	1.4%	-0.8	39.6%	5.5
Cc1ccc(CSc2nnc(-c3cccnc3)o2)cc1	·	?	·	12.0	13.3%	-0.7
O=C(NNC(=O)[C@@H]1CCCC[C@@H]1C(=O)O)c1cccs1	18.8	16.6%	14.1%	28.8*	-21.1%	57.6*
CCCCN(C(=O)c1cc(=O)[nH]c2ccccc12)c1c(N)n(CCCC)c(=O)[nH]c1=O	36.3	13.2%	-1.9%	-2.8	24.4%	-3.3
COc1ccc(CNC(=O)[C@H](C)NC(=O)[C@@H]2Cc3ccccc3CN2)cc1	-4.3	-1.7%	-1.2%	1.7	19.9%	-2.7
Cc1ccc(C(=O)C2CCN(S(=O)(=O)c3ccc(C(=O)O)cc3)CC2)cc1	-3.1	11.4%	11.3%	-7.3	?	-14.2
COc1ccc(-c2c[n+]3c(n2-c2ccccc2)CCCCC3)cc1	-96.0*	3.6%	1.04µM*	1.2	?	-4.9
O=C(CCSCc1ccccc1)Nc1ccc2c(c1)OCCO2	95.2	-13.5%	100.9%	58.5*	58.7%	48.2*
C=CCN1CCN(C(=O)CSc2ccccc2)CC1	40.0	23.8%	78.6%	34.1*	0.0%	32.2*
CC1(c2nnc(-c3cccc(Cl)c3)o2)CC(c2cccnc2)=NO1 (stereo not drawn)	2.8	0.4%	·	·	·	·
Nc1nc(SCC(=O)NCCOCCO)nc2sc3c(c12)CCCC3	-21.4	19.8%	45.2%	6.1	39.3%	32.8
COc1ccc2oc(=O)c(C(=O)N3CCN(c4ccc(C)cc4)CC3)cc2c1	-17.8	·	·	·	·	·
CC(C)C(C(=O)N1CCN(C(=O)OC(C)(C)C)CC1)n1cc(-c2cn([C@@H](C)C(=O)N3CCN(C(=O)OC(C)(C)C)CC3)nn2)nn1 (stereo partly drawn)	·	·	-7.7%	-3.7	-10.9%	-0.6
CCn1c(SCC(=O)Nc2ccc(C(C)=O)cc2)nc2ccccc21	58.6	-18.8%	63.1%	41.8*	·	107.1*
Cc1nn2c(=O)cc(COC(=O)c3ccccc3NC(=O)C3CCCCC3)nc2s1	-34.4	·	·	·	·	·
COc1ccc2c(c1)[C@@H](NC(=O)OCc1ccccc1)[C@H](C)[C@@H](C(C)C)N2	-18.8	·	·	·	·	·
Cc1ccc(S(=O)(=O)Nc2ccc(Nc3ccccc3)cc2)cc1	-29.8	-14.0%	-34.2%	-3.3	?	-1.8
CCCCOC(=O)Nc1nnc(/C=C/c2ccc(OC)cc2)s1	-7.7	10.9%	31.9%	-5.4	-11.6%	-7.1
Cc1ccc(C)c(CSc2nc3[nH]ncc3c(=O)[nH]2)c1	-22.1	?	-25.0%	0.9	-16.3%	-15.3
SMILES	HCMV inh	HCV inh	Pf growth 48h	Cycloheximide cs	Pf growth 96h	Shiga toxin inh
C/C(=N\NC(=O)c1ccc(COc2ccccc2)cc1)c1ccncc1	-6.2	5.2%	-10.4%	11.9	?	-6.1
CCN(CCCNC(=O)c1cc2cc3ccc(OC)cc3nc2s1)c1ccccc1	-77.5*	·	?	·	?	·
COc1ccc(CNC(C)C23CC4CC(CC(C4)C2)C3)c(OC)c1OC (stereo not drawn)	-61.0*	?	11.7µM*	-3.8	9.28µM*	-3.2
Cn1c(NC(=O)Cc2cccc3ccccc23)cc(=O)n(C)c1=O	1.8	-9.9%	2.8%	6.1	-96.0%	-12.0
O=C(CSc1nc2ncc(Br)cc2[nH]1)c1cccc([N+](=O)[O-])c1	-2.3	-25.5%	-18.9%	0.4	-64.1%	6.5
CCc1cc(C(=O)Nc2cc(Cl)ccc2N2CCN(C)CC2)sc1C	-3.9	?	-16.3%	·	-2.6%	·
CC1c2ccccc2-c2ccccc2N1C (stereo not drawn)	-26.4	12.6µM*	·	·	·	·
O=C(Nc1cccc(S(=O)(=O)N2CCOCC2)c1)C1CCCN(C(=O)c2ccc(Cl)cc2)C1 (stereo not drawn)	?	?	?	-3.3	10.4µM*	-2.6
Cc1ccc(C(=O)Nc2nc(=O)n(C(=O)C3CC3)s2)cc1	-32.0	?	14.6%	15.8*	11.8%	20.2
CC(=O)c1ccc(NC(=O)CSc2nc(=O)cc(N)n2-c2ccccc2)cc1	0.3	9.7%	29.3%	32.8*	7.5%	91.1*
O=C(Nc1ccc2c(c1)OCO2)NC1(C(F)(F)F)Oc2ccccc2O1	17.6	?	·	30.0	-19.8%	65.5
C(=Cc1c[nH]c2ccccc12)c1nccc2ccccc12	99.0	?	·	·	·	·
COC(=O)c1cn(CCOc2ccccc2OC)c2ccccc12	-2.2	?	-9.2%	1.2	-1.7%	25.8
COc1ccc(CC(=O)Nc2ccncc2Cl)cc1	-92.4*	6.31µM*	-16.4%	8.2	?	-10.4
Cc1ccc(S(=O)(=O)N2CCCCC2)cc1C(=O)OC(C)C(=O)NC1CCCCC1C (stereo not drawn)	-27.9	?	?	·	13.1µM*	·
CCCc1cc(C(=O)Nc2ccc(C(=O)c3ccc(C)cc3)cc2)n(C)n1	-24.2	10µM*	-15.5%	17.7	?	-8.1
Cn1c(=O)c2sccc2n2c(CCCC(=O)Nc3ccc(Cl)cc3)nnc12	-28.9	·	·	·	·	·
Cc1ccc2nc(-c3ccc(SCC(=O)O)nc3)[nH]c2c1	30.7	18.6%	80.5%	24.0	?	27.0
NC(=O)C1CCCN1C(=O)C(Cc1cnc[nH]1)NC(=O)C1CCC(=O)N1 (stereo not drawn)	·	·	·	-2.2	·	11.2
COc1ccc(NC(=O)C2(C)Cc3c(-c4ccc5c(c4)OCO5)ccnc3O2)cc1 (stereo not drawn)	-61.5*	·	·	·	·	·
CCN(CC)S(=O)(=O)c1ccc(N2CCOCC2)c(NC(=O)c2ccc3c(c2)OCCO3)c1	-3.4	?	?	·	?	·
COc1ccc(C(=O)N2CCN(C(=O)COc3ccccc3)CC2)cc1OC	27.3	·	·	·	·	·
O=C(/C=C\c1ccco1)Nc1ccc(N2CCN(C(=O)c3ccccc3)CC2)cc1	?	1.9%	?	-3.5	5.86µM*	4.6
COc1cccc(CNC(=O)c2cc3oc4ccccc4c3n2C)c1OC	-34.8	?	·	7.9	9.28µM*	22.7
CCCCCNC(=O)C(c1ccccc1)n1c(=O)c(-c2cc3ccccc3[nH]2)nc2ccccc21 (stereo not drawn)	2.8	·	·	·	·	·
O=C(Nc1ccccc1C(=O)N1CCCCCC1)c1cccc([N+](=O)[O-])c1	0.3	21.2%	-1.9%	12.8	0.0%	-15.7
